According to PubChem BioAssay AID463195 (Sanford-Burnham Center for Chemical Genomics, 2010):
Out of some 330,000 compounds screened, about 4,600 (1.4%) were called active.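 The calls were made as follows: active = inhibition of 40% or more at the single tested concentration; inactive = the rest.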 What follows is part of a selection rich in actives, with near analogues and random picks from the rest.

Test: wild-type TIM10 yeast growth inhibition – luminescence, uHTS, counter-screen for tim10-1 yeast inhibitor project, primary screen (AID 463195);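 also: wild-type TIM10 isogenic control strain grown at permissive 25 °C; 0% = DMSO yeast wells and 100% = minimal medium wells without yeast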
Settings: S. cerevisiae TIM10 strain growth, BacTiter-Glo luminescence, 24 h; at 10 µM; hits give high values

Row | SMILES | inhibition
1 | Oc1c(Cl)cc(Cl)c(Cl)c1Cc1c(O)c(Cl)cc(Cl)c1Cl | 90.7% (active)
2 | CCOCCn1[nH]c2ccccc2c1=O | 2.98% (inactive)
3 | O=C(Nc1ccncc1)Nc1ccc(F)cc1 | -4.69% (inactive)
4 | CCOc1ccc(CN2CCN(Cc3c[nH]c4ccccc34)CC2)cc1 | -10.6% (inactive)
5 | CC1CCC2CCCCC2N1C(=O)c1cc([N+](=O)[O-])cc([N+](=O)[O-])c1 (stereo not given) | 40.2% (active)
6 | C[C@]12CC[C@H](O)CC1=CCC1C2CC[C@@]2(C)C1CC[C@@H]2NC(=O)CCC(=O)O (stereo not given in full) | -2.58% (inactive)
7 | O=C(Nc1ccc(C(F)(F)F)cc1)c1cccc(-n2cnnn2)c1 | 93% (active)
8 | CCOc1ccc(-n2c(SCC(=O)Nc3cc(C(=O)O)ccc3Cl)nc3ccccc3c2=O)cc1 | 22.7% (inactive)
9 | O=C(COC(=O)c1ccccc1Br)Nc1nnc(-c2ccccc2)o1 | -0.697% (inactive)
10 | C=CCSC(CC)(CC)C(N)=O | 2.57% (inactive)
11 | Cc1cc(C)nc(SCC(=O)N(C)C)n1 | -9.49% (inactive)
12 | CN(C)CCCN(C(=O)c1ccc(S(=O)(=O)N2CCCCCC2)cc1)c1nc2cc3c(cc2s1)OCCO3 | 11.4% (inactive)
13 | Cc1ccccc1N1CC(C(=O)Nc2nnc(SCCC3OCCO3)s2)CC1=O (stereo not given) | 4.72% (inactive)
14 | Cc1ccc(-c2noc(CSc3nnc(-c4ccncc4)n3-c3ccc(F)cc3)n2)cc1 | 46.2% (active)
15 | O=[N+]([O-])c1cccc(Nc2c3ccccc3nc3ccccc23)c1 | 42.1% (active)
16 | O=C(Cc1ccc(-n2c(=O)c3sccc3n(Cc3ccc(F)cc3)c2=O)cc1)NCc1ccco1 | 8.88% (inactive)
17 | Cc1nn(-c2ncc(C(F)(F)F)cc2Cl)c(=O)n1-c1ccccc1 | 10.6% (inactive)
18 | CN(C)c1ccnc2sc(C(=O)c3ccccc3)c(N)c12 | 40.4% (active)
19 | O=C(OCC(=O)c1c[nH]c2ccccc12)c1cccc(O)c1 | 5.38% (inactive)
20 | Cn1cnnc1SCC(=O)Nc1ccc(N2CCOCC2)cc1 | -21.6% (inactive)

Row | SMILES | inhibition
21 | O=C(CSc1ncn[nH]1)N/N=C/c1ccc(F)cc1 | -3.76% (inactive)
22 | COc1cccc(OCc2cc(C(=O)N3CCN(C(=O)c4ccco4)CC3)no2)c1 | 97.6% (active)
23 | COc1ccc(CCNC(=O)c2cnc(Cl)c(Cl)c2)cc1 | -23.1% (inactive)
24 | CCOC(=O)C1=C(C)N=c2s/c(=C\C(=O)OC)c(=O)n2C1c1ccc(OC)cc1 (stereo not given) | 61.5% (active)
25 | CC(c1ccccc1)n1c(NCCCn2ccnc2)nc2c1c(=O)[nH]c(=O)n2C (stereo not given) | 1.78% (inactive)
26 | Nc1nonc1-n1nnc(C(=O)N/N=C/c2c[nH]c3ccccc23)c1-c1ccccc1 | 12.9% (inactive)
27 | O=C1NC(Nc2nc3ccccc3s2)(C(F)(F)F)C(=O)N1C1CCCCC1 (stereo not given) | 52.6% (active)
28 | COc1ccc(N2C(=O)NC(NS(=O)(=O)c3ccc(Cl)cc3)(C(F)(F)F)C2=O)cc1 (stereo not given) | 5.54% (inactive)
29 | Cc1ccc(Nc2nc(CSc3nnc(-c4ccncc4)n3-c3ccccc3C)cs2)cc1 | 19.6% (inactive)
30 | CN(c1ccc(OCC(=O)O)cc1)S(=O)(=O)c1ccc2ccccc2c1 | -10.2% (inactive)
31 | Fc1cccc(Cl)c1CSc1ccc(-c2ccco2)nn1 | 46.6% (active)
32 | COCCCNC(=O)C1CC(=O)N(CCc2ccc(F)cc2)C1 (stereo not given) | -8.81% (inactive)
33 | Cc1ccc(/C=C/C(=O)OCC(=O)NCc2ccc(Cl)cc2)o1 | -3.46% (inactive)
34 | CCOC(=O)CSc1nc(N2CCOCC2)c2c(c1C#N)CC(C(C)C)OC2 (stereo not given) | 20% (inactive)
35 | CSCCC(NC(=O)c1ccccc1)C(=O)N1CCCCCCC1 (stereo not given) | 2.09% (inactive)
36 | CC(OC(=O)c1ccc(S(=O)(=O)N2CCOCC2)cc1)c1ccccc1 (stereo not given) | 10.1% (inactive)
37 | Cc1cccc(NC(=O)Nc2cccc(Oc3c(F)c(F)c(F)c(F)c3F)c2)c1 | 8.17% (inactive)
38 | Cc1ccccc1S(=O)(=O)Cc1ccc(C(=O)NCCN2CCCCC2C)o1 (stereo not given) | -4.28% (inactive)
39 | CC(C)NC(=O)c1ccc(Cl)cc1Cl | -6.27% (inactive)
40 | Cc1nccc(-c2ccc(-n3c(C)ccc3C)cc2)n1 | 6.83% (inactive)

Row | SMILES | inhibition
41 | Cc1oc2c(c1C(=O)N1CCOCC1)C(=O)c1ccccc1C2=O | 46.1% (active)
42 | CCOC(=O)N1CCC(N2Cc3cccc(C(=O)Nc4c(C)cccc4CC)c3C2=O)CC1 | 15.7% (inactive)
43 | COc1ccc(/C=C(\C#N)C(=O)ONC2=NCCCCC2)cc1 | 48.5% (active)
44 | O=C1c2ccccc2C(=O)c2c1cccc2N1CCN(CCO)CC1 | 12.2% (inactive)
45 | COc1ccc(C(CNC(=O)COc2ccccc2OC)N2CCCCC2)cc1 (stereo not given) | 0.651% (inactive)
46 | COc1ccc(CN2C(CC(=O)Nc3cccnc3)c3ccc(C(F)(F)F)cc3S2(=O)=O)cc1 (stereo not given) | -7.66% (inactive)
47 | N/C(=N\OC(=O)CCCC(=O)O)c1ncc(C(F)(F)F)cc1Cl | -12.6% (inactive)
48 | CC(=O)Nc1ccccc1OC(=O)N1CCOCC1 | -16.6% (inactive)
49 | CN(/N=C/c1ccccc1)C(=S)c1ccccc1 | -6.07% (inactive)
50 | COc1ccc(Cn2c(=O)cc(C)[nH]c2=S)cc1 | 8.93% (inactive)
51 | CC(=O)c1cccc(NC(=S)N2CCN(S(C)(=O)=O)CC2)c1 | 13% (inactive)
52 | CC(C)CC(COCc1ccc(Cl)cc1)N1CCN(C(=O)c2ccc(C(F)(F)F)cc2)CCC1=O (stereo not given) | 17.7% (inactive)
53 | COC(=O)Nc1ccc(S(=O)(=O)N2CCN(CCN3C(=O)C4C5C=CC(C5)C4C3=O)CC2)cc1 (stereo not given) | -10.8% (inactive)
54 | CC(=O)N(Cc1cccs1)C1CCOC(C)(C)C1 (stereo not given) | -0.323% (inactive)
55 | CCOC(=O)c1cnn(Cc2ccccc2Cl)c1N | 1.13% (inactive)
56 | COC(=O)[C@]1(C)N[C@H](CN(C)C(=O)c2ccc(C(C)(C)C)cc2)[C@@H]2C(=O)N(C)C(=O)[C@@H]21 | 3.29% (inactive)
57 | O=C(CC(O)(C(F)(F)F)C(F)(F)F)Nc1ccc(Cl)c(Cl)c1 | 88.8% (active)
58 | O=c1oc2ccccc2c(NC2CCCCC2)c1NS(=O)(=O)c1ccc(Cl)cc1 | 21.4% (inactive)
59 | O=C(O)CCCC(=O)Nc1ccccc1-n1ccnc1 | 95.9% (active)
60 | O=C(COC(=O)c1ccccc1)c1ccc2c(c1)OCCO2 | 3.76% (inactive)
